Source: PubChem BioAssay
Active and inactive are the calls of the source. Unless noted, the rule behind the calls is not given here.

Experiments:
[1] = resazurin metabolic signal in HepG2 cells – cell-based, resazurin fluorescence, 24 h, PK04 Diversity Set, profiling panel (AID 1172); details: HepG2 viability, higher = more signal
[2] = budding yeast growth changes without added modifier – OD600, strain BY4716, 24 h, basal condition, primary screen (AID 1173); details: S. cerevisiae BY4716 growth, OD600, 24 h; higher = more signal, called active from +8 up or from −8 down
[3] = viability profiling in MM1S myeloma cells – cell-based, resazurin fluorescence, basal, 24 h, PK04 Diversity Set, profiling panel (AID 1174); details: higher = more signal, called active from +8 up or from −8 down;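 note: MM1S multiple myeloma cell line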
[4] = target: Dihydroorotate dehydrogenase (quinone), mitochondrial (Plasmodium falciparum (isolate 3D7)) (UniProt Q08210); test: inhibition of P. falciparum DHODH – biochemical, C-terminal His tag, absorbance 600 nm, primary screen (AID 1175); details: PfDHODH enzyme, DCIP absorbance 600 nm; higher = more signal, called active from +8 up or from −8 down;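 note: recombinant parasite enzyme with a five histidine tag at its C terminus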
Chain of Dihydroorotate dehydrogenase (quinone), mitochondrial (Plasmodium falciparum (isolate 3D7)) (Q08210 whole entry, looked up): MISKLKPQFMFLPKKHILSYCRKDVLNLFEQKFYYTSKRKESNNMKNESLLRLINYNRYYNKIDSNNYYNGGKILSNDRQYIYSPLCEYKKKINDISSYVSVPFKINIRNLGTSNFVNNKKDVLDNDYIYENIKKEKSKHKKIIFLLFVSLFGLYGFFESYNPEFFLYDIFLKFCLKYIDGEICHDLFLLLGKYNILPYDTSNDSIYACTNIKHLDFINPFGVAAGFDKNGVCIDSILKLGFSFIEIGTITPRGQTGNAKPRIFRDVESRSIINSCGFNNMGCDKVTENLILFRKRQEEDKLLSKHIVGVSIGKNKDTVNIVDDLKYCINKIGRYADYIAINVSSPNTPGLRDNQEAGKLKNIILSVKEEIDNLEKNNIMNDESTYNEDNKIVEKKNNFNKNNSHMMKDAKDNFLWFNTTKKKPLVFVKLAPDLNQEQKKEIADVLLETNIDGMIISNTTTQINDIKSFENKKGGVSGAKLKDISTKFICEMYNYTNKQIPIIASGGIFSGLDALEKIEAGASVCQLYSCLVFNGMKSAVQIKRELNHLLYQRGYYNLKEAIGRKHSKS

[5] = inhibition of PAO1 biofilm formation – strain PAO1, LB-PBS medium, absorbance 600 nm, primary screen (AID 1176); details: P. aeruginosa PAO1 growth/biofilm, A600, 12 h; higher = more signal
[6] = growth modulation of vineyard yeast isolate – strain RM11-1a, OD600, basal, 24 h, primary screen (AID 1177);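 note: cultures grown under basal conditions with no added stressor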; details: S. cerevisiae RM11-1a growth, OD600, 24 h; higher = more signal, called active from +8 up or from −8 down
[7] = growth of efflux-deficient E. coli DRC39 – strain DRC39, OD650, 24 h, E. coli filamentation inducers, primary screen (AID 1178);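 note: growth measured as culture turbidity by optical density at 650 nm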; details: E. coli DRC39 acrAB, higher = more signal, called active from +8 up or from −8 down
[8] = growth of efflux-deficient E. coli DRC39 – strain DRC39, OD650, 48 h, E. coli filamentation inducers, primary screen (AID 1179);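 note: screen aims at cell division blockers that make cells filament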; details: E. coli DRC39 delta-acrAB growth, higher = more signal, called active from +8 up or from −8 down
[9] = viability profiling in RPMI8226 myeloma cells – cell-based, resazurin fluorescence, basal, 24 h, PK04 Diversity Set, profiling panel (AID 1180); details: higher = more signal;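 note: RPMI8826 multiple myeloma cell line at 5000 cells per well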
[10] = target: E3 ubiquitin-protein ligase XIAP (Homo sapiens) (UniProt P98170); test: small molecules binding XIAP protein – biophysical, small-molecule microarray, fluorescence 635 nm, primary screen (AID 1181); details: higher = more signal;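 note: score merges 667 nm emission and signal to noise over triplicate slides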
Chain of E3 ubiquitin-protein ligase XIAP (Homo sapiens) (P98170 whole entry, looked up, the tested form may be a part): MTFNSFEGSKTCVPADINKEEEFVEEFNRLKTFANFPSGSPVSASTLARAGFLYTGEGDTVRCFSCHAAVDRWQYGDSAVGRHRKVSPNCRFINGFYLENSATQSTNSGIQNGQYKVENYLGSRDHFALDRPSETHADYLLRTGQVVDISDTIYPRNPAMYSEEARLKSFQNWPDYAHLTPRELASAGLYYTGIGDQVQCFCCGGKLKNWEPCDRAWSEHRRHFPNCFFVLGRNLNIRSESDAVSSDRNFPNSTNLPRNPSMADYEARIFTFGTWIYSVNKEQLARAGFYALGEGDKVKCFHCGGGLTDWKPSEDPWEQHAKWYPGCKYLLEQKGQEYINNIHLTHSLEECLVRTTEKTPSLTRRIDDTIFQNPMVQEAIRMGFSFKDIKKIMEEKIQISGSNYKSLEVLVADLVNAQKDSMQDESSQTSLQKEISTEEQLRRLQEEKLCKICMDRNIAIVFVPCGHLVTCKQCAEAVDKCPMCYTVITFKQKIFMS

[11] = test system: XIP peptide (Xip251-270) binding; test: XIP fragment 251-270 binding compounds – biochemical, small-molecule microarray, fluorescence 635/667 nm, 0.1 µg/mL protein, primary screen (AID 1182); details: fluorescent protein binding, 635 nm, higher = more signal, called active from +8 up or from −8 down
XIP peptide (Xip251-270) = test: compounds binding XIP fragment 251-270 – biochemical, small-molecule microarray, fluorescence 635/667 nm, 0.5 µg/mL protein, primary screen (AID 1183); details: fluorescence 635 nm, higher = more signal
[12] = blood-stage malaria parasite viability loss – strain 3D7, DAPI fluorescence, 100 nL, primary screen (AID 1184);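 note: parasites grown inside human red blood cells in medium with human serum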; details: P. falciparum 3D7 growth, 3 d, higher = more signal
[13] = target: Homeobox protein Hox-A13 (Mus musculus) (UniProt Q62424); test: disruptors of Hoxa13 oligonucleotide interaction – biochemical, fluorescence polarization, labeled oligonucleotide, primary screen (AID 1185); details: Hoxa13:DNA binding, 15 min, higher = more signal, called active from +8 up or from −8 down
Chain of Homeobox protein Hox-A13 (Mus musculus) (Q62424 whole entry, looked up): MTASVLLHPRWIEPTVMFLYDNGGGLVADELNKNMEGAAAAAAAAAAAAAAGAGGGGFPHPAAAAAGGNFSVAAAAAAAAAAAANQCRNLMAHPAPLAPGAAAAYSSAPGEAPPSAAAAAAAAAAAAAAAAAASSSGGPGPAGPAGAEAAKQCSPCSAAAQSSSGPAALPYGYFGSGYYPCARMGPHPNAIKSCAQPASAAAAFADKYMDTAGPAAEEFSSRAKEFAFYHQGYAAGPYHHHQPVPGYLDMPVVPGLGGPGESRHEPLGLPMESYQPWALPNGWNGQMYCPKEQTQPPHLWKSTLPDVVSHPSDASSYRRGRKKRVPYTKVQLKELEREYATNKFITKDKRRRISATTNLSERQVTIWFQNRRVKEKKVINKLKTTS

[14] = blockers of DNA damage checkpoint Chk1 activation – imaging, HeLa, hydroxyurea, phospho-Chk1 antibody, percent positive cells, primary screen (AID 1186); details: hydroxyurea-induced phospho-Chk1 immunofluorescence imaging, higher = more signal
[15] = blockers of DNA damage checkpoint Chk1 activation – imaging, HeLa, hydroxyurea, phospho-Chk1 nuclear intensity, primary screen (AID 1187); details: hydroxyurea-induced phospho-Chk1 immunofluorescence imaging, higher = more signal

Row | Compound | z-score [1] | z-score [2] | z-score [3] | composite z-score [4] | z-score [5] | z-score [6] | z-score [7] | z-score [8] | z-score [9] | composite z-score [10] | composite z-score [11] | composite z-score (XIP peptide (Xip251-270)) | z-score [12] | z-score [13] | z-score [14] | z-score [15]
1 | COCCOC(=O)N1C(=O)[C@@]2(c3cc(C#CCC(C(=O)OC)C(=O)OC)ccc31)[C@H](c1ccc(O)cc1)N1[C@H](c3ccccc3)[C@H](c3ccccc3)OC(=O)[C@H]1[C@@H]2C(N)=O | -0.2 | -0.235 (inactive) | -0.0347 (inactive) | -0.181 (inactive) | 1.28 (inactive) | 0.332 (inactive) | -0.319 (inactive) | -0.586 (inactive) | -0.777 | 0.098 | 1.39 (inactive) | 0.619 | -0.486 | -3.8 (inactive) | 0.676 (inactive) | 0.98 (inactive)
2 | O=C1O[C@@H](c2ccccc2)[C@@H](c2ccccc2)N2[C@@H](c3ccccc3OCCO)[C@]3(C(=O)Nc4ccc(C#CC5(O)CCCCCC5)cc43)[C@@H](C(=O)Nc3nc4ccccc4s3)[C@H]12 | -0.592 | 0.193 (inactive) | -3.35 (inactive) | 0.18 (inactive) | 2.5 (inactive) | 1.86 (inactive) | -0.994 (inactive) | -1.19 (inactive) | -4.98 | 0.0077 | 0.0985 (inactive) | 0.626 | -2.16 | 2.1 (inactive) | 0.329 (inactive) | 0.288 (inactive)
3 | C=CCC(OC(C)=O)[C@@H]1[C@@H](N(Cc2ccc(-c3cccc(C(F)(F)F)c3)o2)C(=O)c2ccc(C)cc2)c2cc(OCCCO)ccc2N1C(=O)c1ccc(-c2ccccc2)cc1 (some centres undefined) | 0.0024 | -0.15 (inactive) | -0.936 (inactive) | -0.23 (inactive) | 0.477 (inactive) | 0.677 (inactive) | -0.456 (inactive) | 0.0289 (inactive) | 0.525 | -0.127 | 2.96 (inactive) | 0.0783 | -2.5 | -1.07 (inactive) | -0.205 (inactive) | -0.266 (inactive)
4 | CCOC(=O)C[C@H]1[C@H](OC(=O)c2ccccc2-c2ccccc2)[C@@H](NC(=O)c2ccc3ccccc3c2)c2cc(OCCCO)ccc2N1C(=O)c1ccc2ccccc2n1 | 1.33 | 0.682 (inactive) | 0.288 (inactive) | 0.428 (inactive) | -0.271 (inactive) | 0.876 (inactive) | 0.672 (inactive) | 0.641 (inactive) | 0.726 | -0.144 | 0.157 (inactive) | 0.171 | -0.34 | -2.08 (inactive) | 0.308 (inactive) | -0.334 (inactive)
5 | COC(=O)c1ccc(OC)c(/C=C\CC(OC(C)=O)c2ccccc2)c1 (centres undefined) | 0.0209 | -1.17 (inactive) | -0.345 (inactive) | -3.79 (inactive) | -0.351 (inactive) | -0.639 (inactive) | 0.0847 (inactive) | -0.396 (inactive) | -1.1 | 0.0131 | 0.322 (inactive) | 0.501 | 0.0859 | -2.35 (inactive) | 0.237 (inactive) | 0.328 (inactive)
6 | CO[C@H]1O[C@H](CO)[C@@H](OC(=O)Nc2ccc3c(c2)OCO3)[C@H](OC(=O)Nc2ccccc2)[C@H]1OC(=O)Nc1ccccc1 | -1.78 | 1.38 (inactive) | -3.14 (inactive) | 1.15 (inactive) | -0.329 (inactive) | 2.93 (inactive) | 0.402 (inactive) | -0.728 (inactive) | -2.41 | 0.137 | 0.981 (inactive) | 0.831 | -2.49 | -4.76 (inactive) | -0.328 (inactive) | -0.439 (inactive)
7 | CC(C)NC(=O)[C@@H]1c2ccccc2C(=O)N(Cc2ccccc2)[C@H]1c1ccc(CO)cc1 | -0.043 | 0.349 (inactive) | -0.889 (inactive) | 0.0505 (inactive) | 0.292 (inactive) | -0.714 (inactive) | 0.0003 (inactive) | -0.176 (inactive) | -0.239 | -0.0473 | 0.747 (inactive) | -0.138 | -0.679 | -2.9 (inactive) | -0.0443 (inactive) | 0.0197 (inactive)
8 | CCOC(=O)C1=CC[C@@H](c2ccccc2Cl)N(S(=O)(=O)c2ccc(C)cc2)C1 | -0.358 | -1.65 (inactive) | 0.0161 (inactive) | -0.978 (inactive) | -0.308 (inactive) | -0.24 (inactive) | -0.203 (inactive) | 1.03 (inactive) | -1.37 | -0.0115 | 0.792 (inactive) | 0.488 | -2.06 | -2.78 (inactive) | -1.55 (inactive) | -1.77 (inactive)
9 | CCCNC(=O)[C@@H]1c2ccccc2C(=O)N(Cc2ccccc2)[C@H]1c1ccc(CO)cc1 | -0.898 | 0.215 (inactive) | 0.0254 (inactive) | 0.939 (inactive) | 1.27 (inactive) | 0.797 (inactive) | -0.229 (inactive) | -0.969 (inactive) | 0.477 | -0.276 | 0.838 (inactive) | 0.312 | -1.62 | -2.71 (inactive) | 0.0089 (inactive) | -0.142 (inactive)
